From PubChem
In the library only some 19% were active in any assay of this set; here they are far more common.
DT40 TDP1 no CPT – qHTS for Inhibitors of human tyrosyl-DNA phosphodiesterase 1 (TDP1): qHTS in cells in absence of CPT; DT40 Tdp1-/- hTDP1 cells, no CPT, ATP luminescence, 48 h; Potency, µM (titrated, usually from 46.2 µM), usual class: inhibitors; 15% of 420,000 active; also: nearly all actives have a fitted effect of over 55% in size
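DT40 Tdp1-/-;hTDP1 cells, no CPT (DMSO vehicle only), 400 cells/well; compounds pin-transferred; ≥48 hr, 37 °C; CellTiter-Glo 30 min RT dark, luminescence read.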
uPA generation – qHTS for Inhibitors of Cell Surface uPA Generation | cell surface uPA generation assay, qHTS | Potency, µM (highest dose often 38.3 µM), most hits filed as inhibitors | 0.31% of 330,000 active; active = well fitted inhibition curve with a large enough effect; inconclusive = small, poorly fitted or top-dose-only effect; inactive = no such curve, though single readings can be large or run the other way; tested in mouse RAW 264.7 cells; also: nearly all actives have a fitted effect of over 55% in size
HT1080 IDH1KD tx – qHTS for induction of synthetic lethality in tumor cells producing 2HG: qHTS for the HT-1080-IDH1KD cell line. HT-1080 IDH1 knockdown viability, ATP luminescence, 48 h. Potency, µM (highest dose often 46.1 µM), hits mostly cytotoxic. 2% of 360,000 active
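HT-1080-IDH1KD cells (IDH1 knocked down), 750/well in RPMI with 5% FBS, treated with compound 48 h at 37 degrees C. Viability by CellTiter-Glo luminescence, normalised to DMSO and no-cell wells; concentration-response curves classed.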
IL1B secr inh – qHTS for Inhibitors of Inflammasome Signaling: IL-1-beta AlphaLISA Primary Screen; THP-1 LPS/ATP IL-1B secretion, AlphaLISA, 16 h; active compounds read low; activity change, % at 57.5 µM; 4.7% of 360,000 active; AID 743279, 2014; in the data active = activity change below about -50%; inconclusive = mostly about -30% to -49%
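Secreted IL-1B measured by AlphaLISA bead assay after 16 h compound exposure of THP-1 cells; compounds (final up to 57.5 uM) added 1 h before LPS (250 ng/mL) and ATP (1.25 mM) stimulation; lower signal means less secretion.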
HT1080-NT tox – qHTS for induction of synthetic lethality in tumor cells producing 2HG: qHTS for the HT-1080-NT fibrosarcoma cell line; HT-1080-NT fibrosarcoma viability, CellTiter-Glo ATP luminescence, 48 h; 1.6% of 360,000 active; Potency, µM (doses to about 46.1 µM), most hits filed as cytotoxic;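 also: NT is the 2HG producing partner of a matched IDH1 knockdown line; nearly all actives have a fitted effect of over 55% in size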
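Viability by CellTiter-Glo luminescence after 48 h compound exposure at 37C of HT-1080-NT cells (750/well, RPMI, 5% FBS). % activity scaled between DMSO wells and medium-only wells, then curve-fitted and categorized by curve class.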
TDP1 cell CPT – qHTS for Inhibitors of human tyrosyl-DNA phosphodiesterase 1 (TDP1): qHTS in cells in presence of CPT. chicken DT40 Tdp1-/-;hTDP1 cells + 20 nM CPT, ATP luminescence, 48 h. Potency, µM (highest dose often 46.2 µM), hits mostly inhibitors. AID 686979, 2013. 12% of 420,000 active; also: nearly all actives have a fitted effect of over 55% in size
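Cell growth measured by CellTiter-Glo luminescence after a minimum 48 h, 37 C compound exposure with 20 nM CPT in Tdp1-knockout DT40 cells stably expressing hTDP1, seeded 400/well; qHTS titration format.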
Hits are given with their value; . = inactive; ? = inconclusive; / = no result given; [ ] = dose if it differs, or a comment. Unless noted, calls follow the shape of the dose curve; as a rule, active = well fitted curve in the direction sought with a large enough effect; inconclusive = small, poorly fitted or top-dose-only effect, or another doubt; inactive = no such curve, though single readings can be large; an effect the other way counts as inactive or inconclusive.

SMILES	DT40 TDP1 no CPT	uPA generation	HT1080 IDH1KD tx	IL1B secr inh	HT1080-NT tox	TDP1 cell CPT
CCOC(=O)Cc1ccc(NC(=O)N2CC(CC)Oc3ccccc32)cc1 (configuration not stated)	?	/	/	/	/	16µM
CCOc1cc(/C=N/O)ccc1OCc1ccc(C)cc1	23.1µM	.	?	.	?	?
CCCc1ccc(OC(=O)CSc2nnc(-c3cccs3)o2)cc1	.	/	/	/	/	.
COc1ccc(N2CCN(C3CCCN(C(=O)C4=C(C)OCCO4)C3)CC2)cc1 (configuration not stated)	.	.	.	.	.	.
COc1ccc(-c2nc3cc(C)ccc3cc2CN(C(=O)c2csc(C)n2)C2CC2)cc1OC	.	/	/	/	/	.[9.04 µM]
O=C(Cc1nc2ccccc2[nH]1)c1ccc(Br)cc1	?	.	.	-60	.	?
O=C(CN(Cc1ccco1)C(=O)c1cccc(Cl)c1)Nc1c(Cl)cc(Cl)cc1Cl	?	.	.	.	.	26µM
CN(C)c1cc[n+](CC(=O)c2ccc(OC(F)F)cc2)cc1	8.2µM	.	.	.	?	18µM
O=c1c(-c2ccc(F)cc2)nc2cnc(N3CCOCC3)nc2n1Cc1ccc(F)cc1	.	/	/	/	/	.
Fc1ccc2cnc(-c3ccccc3)c(-c3ccc(C(F)(F)F)cc3)c2c1	18µM	.	.	.	.	?
O=C(CN1C(=O)c2ccccc2C1=O)C(O)CN1C(=O)c2ccccc2C1=O (configuration not stated)	.	/	.	.	?	.
O=C(c1noc2c1CCCC2)N1CCC(CO)(Cc2ccccc2Cl)CC1	?	.	.	-81	.	.
O=C(Nc1ccc(Cl)c(Cl)c1)Nc1nnc(CSc2ccccc2)s1	5.2µM	.	.	?	.	2.6µM
COc1ccc([C@H]2C(C(=O)O)=C[C@@H](C(C)(C)C)N2S(=O)(=O)c2ccccc2)cc1	.	.	.	.	.	.
CCN(CC)CC(O)COC(c1ccccc1)c1ccccc1 (configuration not stated)	.	.	.	?	.	.
CC(C)Oc1ccc(CN2CCC2(C)C(=O)Nc2cccc3cccnc23)cc1 (configuration not stated)	?	/	?	.	?	18.4µM
CCOc1ccc(-c2cc(C(=O)Nc3cc(OC)c(OC)c(OC)c3)[nH]n2)c(C)c1	?	/	?	.	.	?
Cn1ccc(-c2ccccc2)n1	.	.	.	.	.	.
COc1ccc(/C=C/C(=O)NC(=S)NNC(=O)c2cc(OC)c(OC)c(OC)c2)cc1OC	15µM	.	.	.	.	?
O=C(O)CC1Sc2ccccc2NC1=O (configuration not stated)	.	.	.	.	.	.
O=C1[C@@H]2[C@@H]3C[C@@H]([C@H]4ON=C(c5ccc(Cl)cc5)[C@@H]34)[C@@H]2C(=O)N1C1CCCCC1	9.2µM	.	.	.	.	16µM
CCOC(=O)N1CCC(Nc2cc(C)nc3c(-c4ccccc4OC)c(C)nn23)CC1	9.2µM	?	.	.	.	5.8µM
N=c1c(S(=O)(=O)c2ccccc2)cc2c(=O)n3ccccc3nc2n1CC1CCCO1 (configuration not stated)	?	.	.	.	.	?
COc1cc2sc3cc(NCc4ccc5c(c4)OCO5)ccc3c(=O)c2cc1OC	16µM	.	.	.	.	?
CN(C(=O)COc1ccccc1)c1nnc(-c2cccnc2)s1	.	.	.	.	.	.
CCC(C)CCN1CCN=C1Nc1ccccc1 (configuration not stated)	.	.	.	.	.	.
